Assay in all cases: log2 fold change, soluble protein after heating vs DMSO (PISA); higher = thermal stabilisation; K562 cells, 10 uM, 30 min; active = over 0.2 and 3.5 SD of the protein, either way, in both replicates (recomputed)
Compound in one assay: C#Cc1cccc(Nc2ncnc3cc(OCCOC)c(OCCOC)cc23)c1 [erlotinib]
The gist of the method: (§1)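 Values are thermal stability changes relative to control samples and are taken from duplicates. They are stated as log2 fold changes. Before quantification by TMTpro 16plex LC-MS/MS with equalised channel sums, K562 cells at 2×10^6 cells/mL were treated with 10 μM compound for 30 min, heated in aliquots for 3 min across 48°C-58°C, pooled, extracted in PBS with 0.5% NP-40 at 4°C, and centrifuged at 21,000xg for 90 min to give the soluble supernatant.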

Compound in assay [1]: C/C(=N\NC(=O)C1=CC(=CC=C1)S(=O)(=O)N2CCOCC2)/C3=C(C=CC(=C3)Cl)O
The gist of the method: as §1

Compound in assay [2]: C1=CC(=C(C=C1Cl)C2=NC3=NC=CN=C3C(=N2)NC4=CC=NC=C4)F
The gist of the method: as §1

Compound in assay [3]: C1=CC(=CC=C1C2=NC3=C(N2)C=C(C=C3)C(=O)N)OC4=CC=C(C=C4)Cl
The gist of the method:
as §1

Compound in assay [4]: C1=CC2=C(C=CC(=C2)/C=C\3/C(=O)NC(=NCC4=CC=CS4)S3)N=C1
The essentials: as §1

Compound in assay [5]: C1=CC2=NC=CN=C2C=C1/C=C/3\C(=O)NC(=O)S3
The gist of the method:
as §1

Compound in assay [6]: C1=CC=C(C=C1)C2=NC(=C(N2)C3=CC=NC=C3)C4=CC(=C(C=C4)Cl)O
The gist of the method:
as §1

Compound in assay [7]: C1=CC=C2C(=C1)C3=NNC4=CC=CC(=C43)C2=O
The gist of the method:
as §1

Compound in assay [8]: C1CCN(C1)C(=O)NC2=CC=CC(=C2)NC3=NC=C(C(=N3)NCCC4=CN=CN4)Br
The gist of the method: as §1

Compound in assay [9]: C1CN(CCC1(CC2=CC=C(C=C2)Cl)N)C3=NC=NC4=C3C=CN4
The gist of the method: as §1

Compound in the next assay: C1COCCN1CCN2C3=CC=CC=C3N=C2NC(=O)C4=CC(=CC=C4)[N+](=O)[O-] [IRAK-1-4 Inhibitor I]
The essentials: as §1

Compound in another assay: C=CC(=O)N1CCC[C@@H](n2nc(-c3ccc(Oc4ccccc4)cc3)c3c(N)ncnc32)C1 [ibrutinib]
The gist of the method: as §1

Compound in assay [10]: CC(=O)c1cnc2ccc(-c3cc(Cl)c(O)c(Cl)c3)nc2c1N[C@H]1CC[C@H](CN(C)C)CC1
The gist of the method: as §1

Compound in a further assay: CC(C)(C)Cn1c(N)nc2ccc(-c3[nH]c(C(C)(C)C)nc3-c3ccc(F)cc3)nc21 [ralimetinib]
The gist of the method:
as §1

Compound in assay [11]: CC(C)(O)CC(=O)NCCn1ccc2ncnc(Nc3ccc(Oc4cccc(C(F)(F)F)c4)c(Cl)c3)c21
The gist of the method: as §1

Compound in assay [12]: CC(C)C1=C2N=C(C=C(N2N=C1)NCC3=CC=CC=C3)NCCCCCCN
The essentials:
as §1

Compound in assay [13]: CC(C)C[C@@H](C=O)NC(=O)[C@H](CC(C)C)NC(=O)[C@H](CC(C)C)NC(=O)OCc1ccccc1
The gist of the method:
as §1

Compound in the next assay: CC(C)N(C[C@H]1O[C@@H](n2cnc3c(N)ncnc32)[C@H](O)[C@@H]1O)[C@H]1C[C@@H](CCc2nc3cc(C(C)(C)C)ccc3[nH]2)C1 [pinometostat]
The gist of the method:
as §1

Compound in assay [14]: CC1=C(C(CC(=O)N1)C2=CC=C(C=C2)C(F)(F)F)C(=O)NC3=C(C=C4C(=C3)C=NN4)F
The essentials:
as §1

Compound in assay [15]: CC1=C(C2=C(C=C1)C(=O)C3=CC=CC=C3N2CCCN)C
The gist of the method: as §1

From the supplement of paper PMC10849652 come the findings set out here.

Of roughly 7,900 targets only a part is listed; those with a hit were picked by preference. About 0.6% of all pairs of compound and target were hits. Unmarked numbers belong to inactive results.

UniProt Q08AE8, sequence (Q08AE8 whole entry, looked up): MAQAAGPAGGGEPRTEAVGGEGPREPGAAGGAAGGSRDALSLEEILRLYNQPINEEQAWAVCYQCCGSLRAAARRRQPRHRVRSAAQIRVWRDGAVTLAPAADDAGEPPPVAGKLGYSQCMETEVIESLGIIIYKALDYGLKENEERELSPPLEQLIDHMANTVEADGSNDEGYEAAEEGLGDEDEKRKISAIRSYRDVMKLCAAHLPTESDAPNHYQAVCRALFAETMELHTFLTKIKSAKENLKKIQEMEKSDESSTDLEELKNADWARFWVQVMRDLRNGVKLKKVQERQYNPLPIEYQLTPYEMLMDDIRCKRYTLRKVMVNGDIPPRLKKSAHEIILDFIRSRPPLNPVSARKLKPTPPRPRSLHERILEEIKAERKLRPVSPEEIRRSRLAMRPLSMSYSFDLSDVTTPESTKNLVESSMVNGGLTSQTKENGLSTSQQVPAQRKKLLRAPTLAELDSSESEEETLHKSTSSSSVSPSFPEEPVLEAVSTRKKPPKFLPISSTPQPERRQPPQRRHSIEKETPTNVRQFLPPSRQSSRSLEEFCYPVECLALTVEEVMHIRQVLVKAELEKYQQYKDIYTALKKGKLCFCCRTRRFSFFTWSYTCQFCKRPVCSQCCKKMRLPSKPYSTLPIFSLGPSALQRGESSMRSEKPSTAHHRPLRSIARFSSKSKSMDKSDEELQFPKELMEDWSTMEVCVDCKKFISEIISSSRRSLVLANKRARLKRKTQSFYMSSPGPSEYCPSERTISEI
UniProt Q9NVC3, sequence (Q9NVC3 whole entry, looked up): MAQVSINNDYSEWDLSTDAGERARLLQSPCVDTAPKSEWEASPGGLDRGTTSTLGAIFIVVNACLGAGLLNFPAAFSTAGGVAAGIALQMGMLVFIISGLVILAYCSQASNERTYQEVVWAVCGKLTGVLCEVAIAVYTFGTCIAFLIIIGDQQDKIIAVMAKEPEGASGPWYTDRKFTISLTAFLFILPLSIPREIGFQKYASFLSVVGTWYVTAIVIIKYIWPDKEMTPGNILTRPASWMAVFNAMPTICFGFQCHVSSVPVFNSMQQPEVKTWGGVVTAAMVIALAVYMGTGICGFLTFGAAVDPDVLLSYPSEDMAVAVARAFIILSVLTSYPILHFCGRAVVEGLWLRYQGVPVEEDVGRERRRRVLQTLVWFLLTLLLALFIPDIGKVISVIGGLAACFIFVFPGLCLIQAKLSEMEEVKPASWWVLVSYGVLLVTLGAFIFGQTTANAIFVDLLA
UniProt Q9NYB0, sequence (Q9NYB0 whole entry, looked up): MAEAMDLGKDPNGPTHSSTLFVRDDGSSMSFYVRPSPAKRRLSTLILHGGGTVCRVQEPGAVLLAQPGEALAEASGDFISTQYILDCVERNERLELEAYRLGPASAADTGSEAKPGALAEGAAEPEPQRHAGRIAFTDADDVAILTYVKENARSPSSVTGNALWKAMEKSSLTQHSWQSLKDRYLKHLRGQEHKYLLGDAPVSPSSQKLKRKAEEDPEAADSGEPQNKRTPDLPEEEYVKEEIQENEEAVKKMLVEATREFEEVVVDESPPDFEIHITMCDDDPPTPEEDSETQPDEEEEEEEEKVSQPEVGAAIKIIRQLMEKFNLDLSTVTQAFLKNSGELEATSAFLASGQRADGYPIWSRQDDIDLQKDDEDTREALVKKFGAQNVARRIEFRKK
UniProt Q8WU79, sequence (Q8WU79 whole entry, looked up): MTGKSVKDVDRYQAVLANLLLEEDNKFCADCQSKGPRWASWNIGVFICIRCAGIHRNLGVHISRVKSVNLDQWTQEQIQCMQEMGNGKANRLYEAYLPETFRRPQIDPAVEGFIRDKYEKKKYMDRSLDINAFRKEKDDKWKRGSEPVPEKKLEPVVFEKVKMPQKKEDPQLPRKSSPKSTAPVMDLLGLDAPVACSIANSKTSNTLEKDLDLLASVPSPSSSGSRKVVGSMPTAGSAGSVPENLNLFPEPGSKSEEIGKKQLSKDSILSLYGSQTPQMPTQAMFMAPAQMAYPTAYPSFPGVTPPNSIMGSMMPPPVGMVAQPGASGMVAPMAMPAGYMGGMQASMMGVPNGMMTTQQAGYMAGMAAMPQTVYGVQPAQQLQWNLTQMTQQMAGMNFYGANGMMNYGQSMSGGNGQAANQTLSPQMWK

For the target TERF2IP (UniProt Q9NYB0), the log2 fold change with erlotinib is -0.046; in assay [1] it was 0; in [2], -0.016; in assay [3], -0.003; in [4], 0.022; in assay [5] it was 0.049. Moreover, the log2 fold change in assay [6] was -0.038; in assay [7], -0.074; in assay [8] it was -0.047; in [9] it was -0.006; with IRAK-1-4 Inhibitor I, -0.023; with ibrutinib, -0.009. Moreover, the log2 fold change was -0.151 in [10]; 0.038 in the assay with ralimetinib; 0.034 in [11]; -0.147 in assay [12]; 0.058 in assay [13]; 0.024 with pinometostat. The log2 fold change was 0.007 in assay [14] and -0.33 (active) in [15].
As for SPIRE1 (UniProt Q08AE8), the log2 fold change is 0.16 with erlotinib; -0.264 in [1]; -0.466 (active) in assay [2]; -0.119 in assay [3]; 0.11 in [4]; -0.034 in assay [5]. Besides, the log2 fold change in [6] was 0.048; in [7], -0.063; in assay [8] it was 0.01; in assay [9], 0.145; with IRAK-1-4 Inhibitor I, -0.065; in the assay with ibrutinib it was 0.032. Further, the log2 fold change in assay [10] is 0; with ralimetinib, 0.008; in assay [11], 0.073; in assay [12], 0.181; in assay [13], 0.09; with pinometostat it was -0.006. Besides, the values for the log2 fold change in assay [14] and in [15] were -0.036 and 0.029, respectively.
In the case of SMAP2 (UniProt Q8WU79), the log2 fold change was -0.044 in the assay with erlotinib; 0.13 in assay [1]; -0.005 in [2]; -0.032 in assay [3]; -0.029 in assay [4]; 0.019 in [5]. Also, the log2 fold change in [6] is -0.015; in assay [7], 0.017; in assay [8] it was -0.086; in assay [9] it was 0.038; with IRAK-1-4 Inhibitor I it was 0.04; in the assay with ibrutinib, -0.027. The log2 fold change in assay [10] is 0.039; with ralimetinib, 0.048; in assay [11], -0.039; in assay [12] it was 0.02; in assay [13], 0.137; in the assay with pinometostat it was 0.015. For the same target, the log2 fold change was -0.025 in assay [14] and 0.004 in assay [15].
Turning to SLC38A7 (UniProt Q9NVC3), the log2 fold change in the assay with erlotinib is 0.009; in assay [1] it was -0.003; in [2], 0.071; in assay [3] it was 0.058; in assay [4], 0.024; in assay [5] it was 0.088. Also, the log2 fold change in assay [6] is 0.441 (active); in assay [7] it was 0.006; in assay [8] it was 0.011; in assay [9], 0.097; with IRAK-1-4 Inhibitor I it was 0.035; with ibrutinib, 0.073. The log2 fold change in assay [10] was 0.092; with ralimetinib, 0.205; in assay [11], -0.085; in assay [12], -0.751 (active); in [13] it was -0.024; in the assay with pinometostat it was 0.033. For the same target, the log2 fold change in assay [14] is -0.009; in assay [15], 0.007.
